Screens (PubChem)
hgDAF12 agonist = activates the H. glycines DAF-12 receptor ligand-binding domain; HEK293 GAL4-hgDAF12 UAS-luciferase reporter, agonist luminescence; normalized to butyrate control; activation, % at 6.8 µM; 1.8% of 370,000 active; AID 687014;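 active means activation above a cutoff set at the mean of all screened compounds plus 3 SD, cut at about 10% in these data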;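 further: 0% = DMSO wells and 100% = sodium butyrate wells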
SMARCA2 activ = SMARCA2 function activation, primary screen. MG213 cells, MMTV-luciferase reporter, dexamethasone, overnight. activation, % at 9.1 µM. 1% of 370,000 active; in the data active means activation above about 7.8%;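 further: 0% = vehicle wells and 100% = reference activator wells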
DAX1 inh-1 = inhibitors of human orphan nuclear receptor DAX1 (NR0B1). P51843. HEK293 Gal4-DAX1 luciferase reporter, luminescence. inhibition, % at 6.75 µM. 0.99% of 340,000 active. AID 504766;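 active means inhibition above the mean over all tested compounds plus 3 SD, cut at about 4.2% in these data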;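 further: 0% = DAX1-transfected cells with DMSO and 100% = empty-vector control cells with DMSO; inhibition shows as a rise in luminescence from relieved DAX1 repression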
Target sequence (P51843 207-470 limits assumed): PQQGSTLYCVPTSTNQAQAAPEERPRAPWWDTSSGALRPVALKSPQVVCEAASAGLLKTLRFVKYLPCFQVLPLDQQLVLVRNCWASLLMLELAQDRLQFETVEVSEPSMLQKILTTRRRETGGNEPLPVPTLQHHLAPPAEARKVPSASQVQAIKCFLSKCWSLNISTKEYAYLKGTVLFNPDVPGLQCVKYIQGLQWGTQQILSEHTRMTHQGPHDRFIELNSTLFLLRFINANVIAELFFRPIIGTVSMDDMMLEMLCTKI
ssDAF12 agonist = S. stercoralis DAF-12 activation, primary screen. HEK293 ssDAF-12/GRIP1 lit1-tk-luc reporter, luminescence; % of 3 µM dafachronic acid response. activation, % at 6.8 µM. 1% of 370,000 active;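 active means activation above the mean over all tested compounds plus 3 SD, cut at about 0.9% in these data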;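 further: 0% = DMSO-only wells and 100% = 3 µM delta7-dafachronic acid wells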
hcDAF-12 act = activates DAF-12 receptor from parasite H. contortus. 1.4% of 370,000 active. activation, % at 6.8 µM. HEK293 hcDAF-12 lit1-tk-luc reporter, luminescence; 0% DMSO, 100% Δ7-dafachronic acid;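 active means activation above the mean of all tested compounds plus 3 SD, cut at about 5.5% in these data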;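 further: 100% = response to 3 µM Δ7-dafachronic acid high control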
DAX1 inh-2 = inhibitors of DAX1 repression of SF-1 activated StAR promoter. HEK293T StAR-luciferase reporter, SF-1/DAX-1 repression relief. inhibition, % at 6.8 µM. 1.1% of 370,000 active. AID 652010;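 active means inhibition above the mean over all tested compounds plus 3 SD, cut at about 3.6% in these data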;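 further: 0% = DAX-1 cells with DMSO and 100% = cells lacking DAX-1 with DMSO; higher inhibition means more luminescence from relief of DAX-1 repression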
SMARCA2 conf = confirmation of SMARCA2 (BRM) function activators; shares compounds with SMARCA2 activ; MG213 cells, MMTV-luciferase with dexamethasone, luminescence, overnight; MG213 cells expressing E1A, Rb sequestered; DMSO wells 0%, reference activator 100%; activation, % at 9.1 µM; 30% of 3,500 active; AID 652260;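 active means activation above its plate's cutoff, the mean activation of tested wells plus 3 SD, cut at about 7.9% in these data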
VP16 Luc act = activates GAL4-VP16 luciferase, flagging SMARCA2 activator hits. shares compounds with SMARCA2 activ. HEK293 GAL4-VP16 pG5luc reporter, luciferase luminescence; scaled: DMSO wells 0%, SAHA wells 100%. activation, % at 9.1 µM. 41% of 3,500 active. AID 686939;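 active means activation above the solvent-only control well mean plus 3 SD, averaged across control plates, cut at about 5.2% in these data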
Numbers without * were called inactive. Most compounds without a hit are left out; they make up all but 4.8% or so of the library.

What do the screens show for `Cc1ccc(CNC(=O)C2CCC(=O)N(C3CCCC3)C2)c(F)c1F` (configuration not stated)?
hgDAF12 agonist: -0.3; SMARCA2 activ: 9.7*; DAX1 inh-1: 0.7; ssDAF12 agonist: -0.9; hcDAF-12 act: 0.0; DAX1 inh-2: -0.1; SMARCA2 conf: -2.4; VP16 Luc act: 0.2

Results for CC(Oc1ccc(Cl)cc1Cl)C(=O)NC1CCSC1=O (configuration not stated) ?
hgDAF12 agonist: 1.2; SMARCA2 activ: 8.3*; DAX1 inh-1: 0.3; ssDAF12 agonist: -1.5; hcDAF-12 act: -1.0; DAX1 inh-2: -0.3; SMARCA2 conf: 1.4; VP16 Luc act: 0.6

What do the screens show for `Cc1c(NC(=O)C(C)OC(=O)c2cccnc2)c(=O)n(-c2ccccc2)n1C` (configuration not stated)?
hgDAF12 agonist: -1.1; SMARCA2 activ: 8.3*; DAX1 inh-1: -0.2; ssDAF12 agonist: -0.7; hcDAF-12 act: -3.1; DAX1 inh-2: 0.1; SMARCA2 conf: -1.5; VP16 Luc act: 0.5

What do the screens show for `Cc1ccc2cccc(N=Cc3c(C)[nH]n(-c4ccccc4)c3=O)c2n1`?
hgDAF12 agonist: -2.4; SMARCA2 activ: 13.6*; DAX1 inh-1: 1.4; ssDAF12 agonist: -0.5; hcDAF-12 act: 1.6; DAX1 inh-2: -1.2; SMARCA2 conf: -12.7; VP16 Luc act: 8.1*

What do the screens show for `CN(C)CCNC(=O)c1cccc2ccc(-c3ccc(-c4ccccc4)cc3)nc12`?
hgDAF12 agonist: 1.1; SMARCA2 activ: 8.6*; DAX1 inh-1: -0.8; ssDAF12 agonist: 1.2*; hcDAF-12 act: 2.3; DAX1 inh-2: -0.8; SMARCA2 conf: 23.7*; VP16 Luc act: 0.0

How did Cc1ccc(CNC(=O)C2=NNC(=O)CC2)cc1 do in these assays?
hgDAF12 agonist: -1.5; SMARCA2 activ: 12.1*; DAX1 inh-1: 2.0; ssDAF12 agonist: -0.5; hcDAF-12 act: -1.4; DAX1 inh-2: 0.1; SMARCA2 conf: 3.6; VP16 Luc act: 7.9*

What do the screens show for `Oc1[nH]c2ccccc2c1N=Nc1ccccn1`?
hgDAF12 agonist: 9.1; SMARCA2 activ: -0.7; DAX1 inh-1: 1.6; ssDAF12 agonist: 0.8; hcDAF-12 act: 3.2; DAX1 inh-2: 1.9

What do the screens show for `COc1ccc(C(=O)c2sc(Nc3ccccc3F)nc2N)cc1`?
hgDAF12 agonist: 6.7; SMARCA2 activ: 15.8*; DAX1 inh-1: 2.8; ssDAF12 agonist: -0.7; hcDAF-12 act: -0.2; DAX1 inh-2: 1.3; SMARCA2 conf: 10.8*; VP16 Luc act: 11.6*

Results for COc1cc(NC(=O)c2cc(C)on2)c(OC)cc1Cl ?
hgDAF12 agonist: 7.0; ssDAF12 agonist: -1.2; hcDAF-12 act: 2.7

What do the screens show for `O=C(COC(=O)C12CC3CC(CC(O)(C3)C1)C2)Nc1ccc(Br)cc1F`?
hgDAF12 agonist: 5.7; SMARCA2 activ: 9.4*; DAX1 inh-1: 0.3; ssDAF12 agonist: -0.9; hcDAF-12 act: 0.7; DAX1 inh-2: 0.7; SMARCA2 conf: 4.0; VP16 Luc act: 8.2*

How did Cc1cccc(CNC(=O)c2cc(S(=O)(=O)N3CCOCC3)cn2C)c1 do in these assays?
hgDAF12 agonist: -0.4; SMARCA2 activ: 13.6*; DAX1 inh-1: 1.5; ssDAF12 agonist: -0.4; hcDAF-12 act: -0.7; DAX1 inh-2: -0.2; SMARCA2 conf: 2.0; VP16 Luc act: 0.7

How did CCCCc1c(-c2ccccc2OC)ncn1Cc1c(Cl)cccc1Cl do in these assays?
hgDAF12 agonist: -1.7; SMARCA2 activ: -2.6; ssDAF12 agonist: -1.3; hcDAF-12 act: -1.7; DAX1 inh-2: -0.8

What do the screens show for `O=C1NC(c2ccc(Br)cc2)=N/C1=C/c1ccco1`?
hgDAF12 agonist: 7.9; SMARCA2 activ: 8.1*; DAX1 inh-1: 0.2; ssDAF12 agonist: 0.0; hcDAF-12 act: 4.8; DAX1 inh-2: 1.0; SMARCA2 conf: 7.7; VP16 Luc act: 10.7*

Results for C/C(=N/NC(=O)c1cc2ccccc2cc1O)C1C(=O)c2ccccc2C1=O ?
hgDAF12 agonist: 1.5; SMARCA2 activ: 0.5; DAX1 inh-1: 0.1; ssDAF12 agonist: -0.7; hcDAF-12 act: 2.8; DAX1 inh-2: 1.0

Results for CCCCCCCCN1CN2Cc3cc(F)ccc3C2CS1(=O)=O (configuration not stated) ?
hgDAF12 agonist: -2.0; SMARCA2 activ: 3.5; ssDAF12 agonist: -0.5; hcDAF-12 act: 1.3; DAX1 inh-2: 0.0

How did CCOc1ccc(Nc2nc(N)c([N+](=O)[O-])c(N3CCOCC3)n2)cc1 do in these assays?
hgDAF12 agonist: 1.2; SMARCA2 activ: 0.7; DAX1 inh-1: -1.3; ssDAF12 agonist: -0.9; hcDAF-12 act: -2.0; DAX1 inh-2: -0.8

What do the screens show for `O=C1C2C3CCC(O3)C2C(=O)N1c1nccs1` (configuration not stated)?
hgDAF12 agonist: -3.1; SMARCA2 activ: 9.5*; DAX1 inh-1: 0.1; ssDAF12 agonist: -0.6; hcDAF-12 act: 0.7; DAX1 inh-2: -0.7; SMARCA2 conf: -0.2; VP16 Luc act: -0.1

Results for CC(C)COc1ccc(-c2nnn(CC(=O)N3CCCC3)n2)cc1 ?
hgDAF12 agonist: 3.2; SMARCA2 activ: 9.9*; DAX1 inh-1: 0.1; ssDAF12 agonist: -1.1; hcDAF-12 act: 3.8; DAX1 inh-2: -0.9; SMARCA2 conf: 5.8; VP16 Luc act: 8.2*

How did C[C@@H]1ON(C)[C@H]2C[C@H]3c4[nH]c5cccc(-c6ccc7c(c6)OCO7)c5c4CCN3C(=O)[C@@H]12 do in these assays?
hgDAF12 agonist: -2.1; SMARCA2 activ: 2.8; ssDAF12 agonist: -1.2; hcDAF-12 act: -1.4; DAX1 inh-2: -0.6

Results for CC(=O)Nc1sc2c(c1-c1nc3ccccc3s1)CCCNC2 ?
hgDAF12 agonist: 2.4; ssDAF12 agonist: 0.7; hcDAF-12 act: 5.3

How did COc1ccc2oc(=Nc3cccc(F)c3)c(C(N)=O)cc2c1 do in these assays?
hgDAF12 agonist: 9.6; SMARCA2 activ: 6.7; DAX1 inh-1: 0.0; ssDAF12 agonist: -0.9; hcDAF-12 act: 2.0; DAX1 inh-2: 1.1

What do the screens show for `CC(=O)Nc1ccc(NCN2C(=O)[C@@H]3[C@H]4CC[C@H](C4)[C@@H]3C2=O)cc1`?
hgDAF12 agonist: -0.7; SMARCA2 activ: 8.9*; DAX1 inh-1: 0.6; ssDAF12 agonist: -1.1; hcDAF-12 act: -0.5; DAX1 inh-2: -0.3; SMARCA2 conf: -3.5; VP16 Luc act: 0.2
